Giardia FBPA inh = qHTS Assay for Inhibitors of Fructose-1,6-bisphosphate Aldolase from Giardia Lamblia | A8B2U2 | purified Giardia FBPA | Potency, µM (series often up to 59.6 µM), inactives show at the top dose activity, negative = inhibition, hits mostly inhibitors | 290,000 tested, 0.71% active | AID 2451, 2010; note: potency is the fitted concentration of half-maximal effect; nearly all actives have a fitted effect of over 55% in size
Target sequence (A8B2U2 whole entry, looked up): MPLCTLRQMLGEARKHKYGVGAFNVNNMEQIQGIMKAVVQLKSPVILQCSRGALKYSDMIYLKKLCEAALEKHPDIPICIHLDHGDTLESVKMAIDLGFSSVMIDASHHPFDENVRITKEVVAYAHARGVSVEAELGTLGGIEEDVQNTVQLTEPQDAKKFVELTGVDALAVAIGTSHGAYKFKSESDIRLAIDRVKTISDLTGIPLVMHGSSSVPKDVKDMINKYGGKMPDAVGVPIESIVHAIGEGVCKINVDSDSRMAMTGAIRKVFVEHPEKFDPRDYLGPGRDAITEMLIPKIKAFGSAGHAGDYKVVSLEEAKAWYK
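40 nM FBPA preincubated 10 min at RT with compound (up to 57.5 uM final), then substrate plus GAPDH/TPI/NAD/arsenate coupling and diaphorase/resazurin added. Fluorescence read after 20 min at RT, 525/598 nm.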
RE007 growth inh = qHTS Assay for Inhibitors of the HIV-1 protein Vpr; S. pombe RE007 Vpr strain, BacTiter-Glo ATP luminescence, 24 h; Potency, µM (doses to about 92.2 µM), without a hit: at the highest dose activity change, negative = less growth, hits mostly inhibitors; 360,000 tested, 0.21% active; active = well fitted falling curve with a large enough effect; inconclusive = small, poorly fitted or top-dose-only effect; inactive = no such curve, though single readings can be large or run the other way; note: potency is the fitted concentration of half-maximal effect; nearly all actives have a fitted effect of over 50% in size
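Fission yeast RE007 carrying one integrated HIV-1 vpr copy, seeded at OD 0.01 in PMG+AL medium with 23 nL pinned compound. Grown 24 h at 30 degrees; viability read by BacTiter-Glo luminescence after 5 min.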
Sm TGR block = qHTS Assay for the Inhibitors of Schistosoma Mansoni Peroxiredoxins. purified TGR, DTNB reduction, TNB absorbance 405 nm. 360,000 tested, 3% active. Schistosoma mansoni thioredoxin glutathione reductase (TGR), Q962Y6. Potency, µM (top dose mostly 114 µM), for inactives: at the top dose activity change, negative = inhibition, usual class: inhibitors. AID 485364, 2010; note: potency is the fitted concentration of half-maximal effect; nearly all actives have a fitted effect of over 60% in size
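TGR 20 nM + NADPH 100 uM (dispensed conc.), cpd preinc 15 min RT; start with NADPH (500 uM addition) then DTNB (15 mM addition). Kinetic TNB absorbance, 405 nm filter. Four-parameter Hill fit across titration.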
HCMV antiviral = qHTS Assay for inhibitors of the human cytomegalovirus (HCMV); HFF cells, HCMV-luciferase reporter, 72 h; hits give low values; activity change, negative = inhibition, % at 57.5 µM; 410,000 tested, 4.5% active; AID 1259415, 2018; in the data active = activity change below about -60%; inconclusive = no clear call, values can overlap the other calls; inactive = above about -39%
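Compounds were evaluated in HFFs infected with an HCMV luciferase reporter virus (MOI 1 PFU/cell). Luciferase in lysates collected 72 h post infection served as the replication measure.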
FMDV antiviral = High Throughput Screening for Foot and Mouth Disease Virus Antivirals; FMDV antiviral cell-based qHTS; Potency, µM (series often up to 57.9 µM), without a hit: at the highest dose activity change, negative = inhibition, actives largely listed as inhibitors; 410,000 tested, 1.2% active; AID 1159524, 2015; calls by dose curve; tested in HEK293T cells; note: read-out not given here; potency is the fitted concentration of half-maximal effect; nearly all actives have a fitted effect of over 45% in size
TbPYK inhibitor = qHTS of Trypanosoma Brucei Inhibitors; pyruvate kinase (Trypanosoma brucei), Q57TT1; TbPYK enzyme, Kinase-Glo Plus ATP luminescence, 45 min; Potency, µM (titrated, usually from 76.8 µM), inactives show at the highest dose activity, negative = inhibition, most hits filed as inhibitors; 410,000 tested, 0.12% active; AID 624173, 2012; note: potency is the fitted concentration of half-maximal effect; nearly all actives have a fitted effect of over 50% in size
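Luminescent Kinase-Glo Plus end-point after 45 min room-temperature reaction of T. brucei pyruvate kinase started with 130 uM ADP (final). Buffer TEA 50 mM pH 7.2 with KCl, MgCl2, BSA, Tween-20; titration-based qHTS with fitted concentration-effect curves.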
* marks the source's active call; other numbers are inactive results; ? = inconclusive; . = no result given; [ ] = dose if it differs, or a comment. Rows were chosen to be rich in hits. Some 7.7% of all compounds tested hit in one or more screens of this group. Unless noted, calls come from the whole dose curve; as a rule, active = well fitted curve in the direction sought with a large enough effect; inconclusive = small, poorly fitted or top-dose-only effect, or another doubt; inactive = no such curve, though single readings can be large; an effect the other way counts as inactive or inconclusive. % is set by controls: 0 for no effect and ±100 for the full control effect.

SMILES | Giardia FBPA inh | RE007 growth inh | Sm TGR block | HCMV antiviral | FMDV antiviral | TbPYK inhibitor
COc1cc2c(oc(=O)c3cc(C)cc(OC)c32)c2c(C3OC(C)C(O)C(C)(O)C3O)ccc(O)c12 (stereo not given) | . | -16% | . | -69* | 0% | -13%
COc1ccc(N/C=C2\CCc3ccccc3C2=O)cc1 | 11µM* | ? | 40µM* | -18 | 25µM* | ?
Cc1cc(C)cc(NC(=O)c2sc3nc(-c4ccccc4)cn3c2C)c1 | . | . | -6% | -13 | -9% | 0%
CCOC(=O)C(C)Oc1cccc2c(=O)n(CC(=O)NCc3ccc(F)cc3)ccc12 (stereo not given) | 6% | -17% | 0% | -65* | -3% | 1%
COc1ccc2sc(N(CCCN(C)C)C(=O)c3ccc(S(=O)(=O)N4CCc5ccccc5C4)cc3)nc2c1 | . | -3% | -4% | -98* | 25µM* | -7%
CC/C(=N/Nc1cccc(C)c1)c1cnnc(SC)n1 | -4% | 4% | 2% | -68* | ? | -4%
COc1ccc(NC(=O)c2nc(SCc3ccccc3F)ncc2Cl)cc1 | . | . | 1% | 14 | -23% | -3%
Cc1ccc(OCC(=O)N/N=C\c2cn(C)c3ccccc23)c([N+](=O)[O-])c1 | 0% | -8% | 5% | 22 | -14% | -4%
CCOc1ccc(CNC(=O)c2ccc(Sc3ccc(C)cc3)c(NC(C)=O)c2)cc1OC | 9% | 15% | 6% | -25 | ? | -6%
C/C(=N\NC(=O)c1cccc2ccccc12)c1ccccn1 | 10% | ? | 0% | -96* | -6% | 1%
FC(F)(F)c1cc(C(F)(F)F)c2ccc(N/N=C/c3ccccc3)nc2n1 | 10% | 3% | -12% | 18 | -9% | 7%
Cc1ccc(C)c(C2NC(=O)c3ccccc3N2)c1 (stereo not given) | 8% | . | 0% | -68* | 2% | 11%
O=C(c1cccc(F)c1F)N1CCOc2ccc(CN3CCC(Oc4cccnc4)CC3)cc2C1 | . | . | . | . | -19% | .
Cc1nn(C)c(C)c1CN(C)C(=O)c1cc2nc(-c3ccco3)cc(C(F)(F)F)n2n1 | -3% | -6% | 13µM* | -8 | -29% | -4%
COc1ccccc1NC(=O)C1CCN(C(=O)c2sc3nc[nH]c(=O)c3c2C)CC1 | . | . | -7% | 30 | -12% | -4%
Cc1ccc(-c2csc(N/N=C/c3ccco3)n2)cc1 | -14% | -4% | -29% | 29 | 56% | -14%
COc1ccc(NS(=O)(=O)c2ccc(N3CCCCS3(=O)=O)cc2)cc1Cl | . | . | 8% | ? | -8% | -5%
COc1ccccc1NC(=O)CN1CCN(CC(=O)Nc2ccc3c(c2)OCO3)CC1 | 4% | 20% | -27% | -12 | ? | -16%
Cc1ccc(C)c(CN2CCc3nnc(CNC(=O)c4cc(C)oc4C)n3CC2)c1 | . | . | . | . | -21% | .
CCCCN(C)CC(O)Cn1cc(/C=C/C(=O)c2ccc(Br)cc2)c2ccccc21 (stereo not given) | . | . | -4% | -107* | -19% | 4%
O=C(CCS(=O)(=O)c1cc(Br)cc2c1N(C(=O)C1CC1)CC2)N1CCN(c2cccc(C(F)(F)F)c2)CC1 | . | . | 0% | -6 | 0% | 0%
Cc1cc2nc(CSc3ccccc3)cc(=O)n2[nH]1 | ? | -6% | -1% | -96* | 5% | 0%
COc1cc(/C=C(/NC(=O)c2ccccc2)C(=O)Nc2ccc(O)cc2)c([N+](=O)[O-])cc1OC | -4% | 2% | -8% | -73* | 0% | -7%
O=C(COc1ccc(Br)cc1)NC(=S)Nc1ccccc1N1CCOCC1 | -2% | 0% | 1% | 30 | 2% | 1%
COc1cccc(NC(CNS(=O)(=O)c2ccc(Cl)cc2)c2ccccc2)c1 (stereo not given) | . | . | 3% | -100* | -20% | 0%
SMILES | Giardia FBPA inh | RE007 growth inh | Sm TGR block | HCMV antiviral | FMDV antiviral | TbPYK inhibitor
COc1ccc2c3n(nc2c1)C(C)CN=C3c1ccc(Cl)cc1 (stereo not given) | . | . | . | 35 | . | .
O=C(NC(=S)Nc1ccc(S(=O)(=O)Nc2nccs2)cc1)c1ccc(F)c(F)c1 | -13% | 3% | ? | 13 | 86% | -7%
O=C(N/N=C/c1ccccc1O)c1cccc(C(F)(F)F)c1 | -21% | 9% | 2% | -102* | 68% | -20%
Cc1ccc(S(=O)(=O)N2CCCCC2)cc1NC(=O)Cn1ncc(Cl)c(Cl)c1=O | . | 3% | . | -97* | 20µM* | 2%
CCc1nnc(NC(=O)CN2CCN(S(C)(=O)=O)CC2)s1 | ? | 5% | -10% | 18 | -1% | 0%
Cc1ccc(SC[C@H](Cc2ccccc2)N2CCN(CC(C)C)CCC2=O)cc1 | 5% | -20% | 25µM* | 55 | 0% | -6%
Cc1ccc(Cl)cc1NC(c1ccc(F)cc1)c1nnc(-c2ccccc2)o1 (stereo not given) | . | . | -11% | 2 | -27% | 3%
CN(C)c1ccc(-c2nn3c(-c4ccccc4Cl)nnc3s2)cc1 | 1% | -4% | -6% | -74* | -11% | 7%
Cc1ccc(S(=O)(=O)Cc2ccc(C(=O)NCc3cccs3)o2)cc1 | 0% | -8% | 53% | 44 | -5% | -3%
O=C(CCS(=O)(=O)c1ccc(Br)s1)Nc1c(F)cccc1F | . | . | ? | -9 | 37% | 1%
O=[N+]([O-])c1ccc(N2CCN(Cc3ccncc3)CC2)cc1 | ? | -8% | -2% | -90* | -18% | 3%
CC(=O)O[C@@]12CO[C@@H]1C[C@H](O)[C@@]1(C)C(=O)[C@H](O)C3=C(C)[C@@H](OC(=O)[C@H](O)[C@@H](NC(=O)OC(C)(C)C)c4ccccc4)C[C@@](O)([C@@H](OC(=O)c4ccccc4)[C@H]21)C3(C)C | . | . | . | . | . | 0%
C=CCn1c(SCc2ccccc2)nc2scc(-c3ccc(C)o3)c2c1=O | 2% | -3% | ? | 6 | 0% | -10%
N#Cc1c(-c2ccco2)cc(-c2cccnc2)nc1N | ? | 34% | 11µM* | 62 | -20% | -7%
COc1cc(OC)c(OC)cc1CN1CCC(n2cc(C(=O)N3CCCCC3)nn2)CC1 | . | . | . | . | -9% | .
Cc1cc(NC(=O)Nc2cccc([N+](=O)[O-])c2)no1 | -1% | 17% | 3% | ? | 9% | 3%
Cc1ncc2c(c1CNS(=O)(=O)N(C)C)CCN(C(=O)c1c(F)cccc1F)C2 | . | . | . | . | -5% | .
O=C(COc1ccccc1)NCc1nnc2c3ccccc3c(-c3ccccc3)nn12 | 8% | 5% | -11% | -63* | -13% | 4%
CCCCCCc1ccc(-c2ccc(C#N)cc2)cc1 | . | . | . | -25 | . | .
Cc1ccc(NC(=O)c2cc(S(=O)(=O)N3CCc4ccccc43)cn2C)c(Cl)c1 | . | . | -9% | -61* | -10% | 1%
COc1ccccc1Cc1c(-c2ccccc2)nc2c3ccccc3ccn12 | . | . | . | 103 | . | .
O=C(O)CC(NS(=O)(=O)c1ccc(Cl)s1)c1ccccc1 (stereo not given) | . | . | -3% | 12 | 3% | 1%
